MCF10A rereplic – inducers of DNA re-replication in MCF 10A breast cells | MCF 10A DNA re-replication, Hoechst nuclear intensity, 48 h | Potency, µM (highest dose often 46.1 µM), actives largely listed as activators | 2.9% of 350,000 active | AID 624296; also: nearly all actives have a fitted effect of over 50% in size
HT1080 IDH1KD tx – HT-1080 IDH1 knockdown cell toxicity (counter line). AID 686971. Potency, µM (titrated, usually from 46.1 µM), hits mostly cytotoxic. HT-1080 IDH1 knockdown viability, ATP luminescence, 48 h. 2% of 360,000 active
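IDH1KD HT-1080 cells, 750/well, RPMI + 5% FBS; compound pinned after 2 h settling; 48 h, 37 °C; CellTiter-Glo luminescence; % activity normalised to DMSO and no-cell wells; curves fitted, classed by r2 and efficacy.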
SW480 rerep – induces DNA re-replication in SW480 colon adenocarcinoma cells | SW480 DNA re-replication, Hoechst DNA content imaging, 48 h | Potency, µM (titrated, usually from 46.1 µM), actives largely listed as activators | 1.8% of 340,000 active | AID 624297; also: nearly all actives have a fitted effect of over 55% in size
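SW480 cells exposed to compounds for 48 hr at 37 C, 5% CO2, then Hoechst-stained 40 min. Nuclear DNA content imaged by fluorescence scanning (405 nm excitation, 500-530 nm emission); re-replication scored as increased high-intensity nuclei.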
KB-V1 MDR tox – KB-V1 MDR subline cytotoxicity. Potency, µM (doses to about 46.1 µM), usual class: cytotoxic. 3.4% of 400,000 active. KB-V1 MDR cells viability, CellTiter-Glo, 72 h; also: nearly all actives have a fitted effect of over 60% in size
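Potencies derive from concentration-effect curves fitted to normalized luminescence (CellTiter-Glo) of KB-V1 cells treated for 72 h at 37 degrees C in phenol-red-free DMEM containing 10% FBS.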
HT1080NT lethal – kills 2HG-producing HT-1080-NT fibrosarcoma cells; HT-1080-NT fibrosarcoma viability, CellTiter-Glo ATP luminescence, 48 h; Potency, µM (titrated, usually from 46.1 µM), actives largely listed as cytotoxic; 1.6% of 360,000 active; AID 686970;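 also: NT is the 2HG producing partner of a matched IDH1 knockdown line; nearly all actives have a fitted effect of over 55% in size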
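Compounds were tested in concentration-response format on HT-1080-NT cells for 48 hours at 37 degrees C. Cell viability came from CellTiter-Glo luminescence; curves were classified by r2, response magnitude and activity.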
KB-3-1 cytotox – KB-3-1 parental cell cytotoxicity | Potency, µM (titrated, usually from 46.1 µM), usual class: cytotoxic | 1.4% of 400,000 active | AID 1347075 | KB-3-1 viability, CellTiter-Glo ATP luminescence, 72 h; also: nearly all actives have a fitted effect of over 60% in size
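Here the drug-naive KB-3-1 line serves as comparator for MDR sub-line selectivity; cells received compound titrations, 72 h at 37 °C, then CellTiter-Glo readout.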
Hits are given with their value; 0 = inactive; ? = inconclusive; - = no result given; ! = not active in a repeat; [ ] = remark or other dose. Most compounds without a hit are left out; they make up all but 8% or so of the library. Calls follow the shape of the dose curve; as a rule, active = well fitted curve in the direction sought with a large enough effect; inconclusive = small, poorly fitted or top-dose-only effect, or another doubt; inactive = no such curve, though single readings can be large; an effect the other way counts as inactive or inconclusive.

SMILES	MCF10A rereplic	HT1080 IDH1KD tx	SW480 rerep	KB-V1 MDR tox	HT1080NT lethal	KB-3-1 cytotox
COc1ccc2[nH]cc(CCN=C(NC(=O)c3ccccc3OC)Nc3nc(C)cc(C)n3)c2c1	-	-	-	?	-	0
COc1ccc(C2=Nn3c([n+](C)c4ccccc43)SC2)cc1	?	?	0	0	?	2.59µM
CCN1Cc2cccc(C(=O)Nc3ccc(F)cc3)c2C1=O	-	-	-	0	-	0
CCN(CC)c1ccc(Nc2cc3n(c(=O)n2)CCc2cc(OC)c(OC)cc2-3)cc1	?	?	?	0	26µM	0
CCc1nc2ccc(Cc3ccc4nc(CC)[nH]c4c3)cc2[nH]1	0	0	3.3µM	0	0	?
O=C(NC(c1ccccc1)c1ccc2ccccc2n1)C1CCN(CCOc2ccc(Cl)cc2)CC1 (stereo not drawn)	-	4.1µM	-	?	3.7µM	?
O=[N+]([O-])c1nc2ccccc2[nH]1	0	0	0	18µM	0	?
Cc1ccccc1[C@H](NC1c2ccccc2C=Cc2ccccc21)P(=O)(c1ccccc1)c1ccccc1	-	13µM	-	?	15µM	?
Cc1ccccc1N1CCN(CCC(=O)Nc2ccc(F)cc2)CC1	0	0	0	18µM	0	?
CCn1c(/C=C/c2c(C)n(CC)c3ccccc23)nc2ccccc2c1=O	?	0	0	1.6µM	0	0
O=C1NC(=Nc2ccccc2Cl)S/C1=C\c1ccc(C(=O)O)cc1	0	0	?	0	0	0
O=C(Cc1cccs1)Nn1c(Cc2cccs2)nc2ccccc2c1=O	0	0	0	21µM	0	0
CC1=C(C(=O)N(C(C)C)C(C)C)CC(CC(=O)NCC2CCCCC2)C(=O)N1Cc1ccc(C(C)(C)C)cc1 (stereo not drawn)	-	23µM	-	0	?	-
Cn1c(CCCNC(=O)c2ccccc2)nc2ccccc21	0	0	0	0	0	0
CC1=NN(C(=O)c2ccc(Cl)cc2)C(O)(c2ccccc2)C1 (stereo not drawn)	15µM	0	?	0	0	?
S=c1[nH]nc(-c2cc(-c3ccccc3)n[nH]2)n1/N=C/c1ccc(Cl)cc1	?	0	0	0	0	0
C=CCn1c(=NC(=O)c2cc(-c3cccs3)nc3ccccc23)sc2cc(S(N)(=O)=O)ccc21	?	0	20.6µM	0	0	0
COc1cc(SC)ccc1C(=O)Nc1ccc2c(c1)OCCO2	?	?	0	?	1.78µM	0
Nc1ccccc1C#Cc1ccc([N+](=O)[O-])cc1	?	0	?	0	0	0
N#Cc1nc(Cc2ccccc2)oc1NCc1ccccc1	0	0	0	?	0	0
CCc1ccccc1NC(=O)Cn1c(=O)n(-c2ccc(C)cc2)c(=O)c2cc(OC)c(OC)cc21	-	-	-	0	-	0
Cc1c(-c2nnnn2-c2ccc(F)cc2)cnc2cc3c(cc12)OCO3	0	0	0	0	0	0
COC(=O)c1cnc(Nc2nc(C(N)Cc3ccc(Cl)cc3)cs2)nc1C(F)(F)F (stereo not drawn)	-	?	-	0	?	?
COC(=O)c1cc(NC(=O)c2cccc(C(F)(F)F)c2)c(=O)oc1C/C=N/OCc1cccc(Cl)c1Cl	18µM	0	0	0	0	0
O=C(CCCN1CCC(O)(c2ccc(Cl)cc2)CC1)c1ccc(F)cc1	21µM!	0	0	?	0	0
SMILES	MCF10A rereplic	HT1080 IDH1KD tx	SW480 rerep	KB-V1 MDR tox	HT1080NT lethal	KB-3-1 cytotox
Nc1cccc(Nc2nc(OC(C(F)(F)F)C(F)(F)F)nc(OC(C(F)(F)F)C(F)(F)F)n2)c1	?	?	0[9.22 µM]	23µM	?	18µM
CCn1c(-c2ccc(C)cc2)n[nH]c1=S	0	0	0	18µM	0	?
Cc1cccc2cc(CN(Cc3cccs3)S(=O)(=O)c3ccc4c(c3)OCCO4)c(=O)[nH]c12	0	0	0	5.2µM	0	?
O=C(CSc1ccc(Cl)cc1)Nc1cccc(-c2nc3ccccc3[nH]2)c1	18.4µM	?	0	0	0	0
CCOC(=O)c1ccc(Nc2c(-c3cccc(O)c3)nc3nc[nH]n23)cc1	-	-	-	0	-	0
C=CCc1ccc(OCC(O)CN2CCN(c3ccccc3OC)CC2)c(OC)c1 (stereo not drawn)	0	0	?	0	0	0
COC(=O)c1cc(C(=O)c2ccc(Cl)cc2)n2c(=O)/c(=C\N(C)C)sc12	?	0	0	?	0	8.2µM
CCc1ccc(S(=O)(=O)c2cn(CC(=O)Nc3ccc(C)cc3)c3ccccc3c2=O)cc1	-	-	-	?	-	0
N#C/C(=C\c1c[nH]c2ccc(Br)cc12)c1ccccn1	?	?	?	0	25.9µM	0
CC(C)(C)c1ccc(C(=O)C[n+]2cccc(Br)c2)cc1	-	-	-	0	-	0
COc1ccc(CC(N)c2csc(Nc3ccccn3)n2)cc1 (stereo not drawn)	-	?	-	0	0	0
O=C(/C=C/c1ccc(NC(=O)c2ccccc2-c2ccccc2C(=O)O)cc1)c1ccccc1	?	?	0	0	?	0
Cc1nc(NCc2ccco2)c2c3c(sc2n1)CCC3	0	?	?	0	?	?
Cc1ccc2c(c1)nnn2C1CCN(S(=O)(=O)c2ccc(C(=O)N(C)C)cc2)CC1	0	0	0	9.2µM	0	?
CCOC(=O)c1ccc(NC(=O)CCc2c(C)nc3c(c(C)nn3-c3ccccc3)c2C)cc1	-	-	-	0	-	0
CC1CC(C)(C)CC2(C1)NC(=O)N(CC(=O)NC1CCCc3ccccc31)C2=O (stereo not drawn)	0	0	0	20.6µM	0	0
COc1cc2nc(N3CCCN(C)CC3)nc(OC3CCN(C)CC3)c2cc1OC	-	-	-	0	-	0
Cc1ccccc1NC(=O)c1cccc(OCc2c(C)noc2C)c1	0	0	0	0	0	0
O=C(NCC(=O)N1CCCC(C(F)(F)F)C1)c1ccc2ccccc2c1 (stereo not drawn)	0	0	18µM	0	0	0
CCOC(=O)C1C(=O)CC(O)(c2ccccc2)CC1c1ccccc1 (stereo not drawn)	0	0	0	23µM	0	0
